Results on six compounds are retold here after PubChem BioAssay (NCATS).

“And” between values parts separate entries of the source, which are not always exact repeats. Equal entries are not always repeated. Records with an inconclusive call do not appear. The source made the active and inactive calls. Unless noted, the call rests on the fitted dose curve.

In test [1] the target is Ubiquitin carboxyl-terminal hydrolase 1 (Homo sapiens) (UniProt O94782). Description: Inhibitors of USP1/UAF1: Pilot qHTS (AID 504865; active means well fitted inhibition curve with a large enough effect;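 further: rhodamine fluorescence freed from ubiquitin-rhodamine substrate followed over time; top concentration of the series differs between compounds; on the % scale 0 is the no-effect control and ±100 the full control effect; nearly all actives have a fitted effect of over 35% in size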). To be noted: purified USP1/UAF1, Ub-rhodamine cleavage fluorescence; series mostly up to 114 µM. In a few lines:
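1nM USP1/UAF1 + cpd, 15 min RT; start w/ Ub-Rho 150nM final; kinetic FL 480/540 nm, 6 reads q60 s. Buffer 50mM HEPES pH 7.8, 0.5mM EDTA, 1mM TCEP, 0.01% Tween-20, 0.1 mg/ml BSA.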

Test [2] concerns the target Glucocorticoid receptor (Homo sapiens) (UniProt P04150). As to the kind of experiment: qHTS assay for small molecule antagonists of glucocorticoid receptor signaling (AID 588533; active means well fitted inhibition curve with a large enough effect in the signal ratio, with a control signal flat, not every such curve was filed as active; the % refers to the signal ratio;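 further: cells stimulated with 2 nM dexamethasone as agonist; on the % scale 0 is the no-effect control and ±100 the full control effect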). The following applies: HeLa MMTV-bla, GRE beta-lactamase ratio, antagonist mode, 18 h; series mostly up to 76.8 µM. In a few lines:
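Antagonist-mode qHTS: compound titrations added to GRE-bla HeLa cells, then dexamethasone 2 nM final; 18 h, 37 C. CCF4 FRET fluorescence normalized to dexamethasone and DMSO; IC50 from Hill fit.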
Background: In qHTS, concentration-response curves come from the screen itself.

Test [3] concerns the target Vitamin D3 receptor (Homo sapiens) (UniProt P11473). As to the kind of experiment: qHTS assay for small molecule antagonists of vitamin D receptor signaling (AID 588541).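 Further: receptor activated by calcitriol during compound treatment; on the % scale 0 is the no-effect control and ±100 the full control effect.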 To be noted: HEK293T VDR-UAS-bla, beta-lactamase ratio, antagonist mode; series mostly up to 76.7 µM. Summed up:
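Antagonist-mode beta-lactamase reporter assay: HEK293T VDR-UAS-bla cells were exposed to titrated compound alongside 1-alpha,25-dihydroxyvitamin D3 at 3 nM final for 16 h. Values were normalized to the 50 nM agonist control and DMSO basal, with IC50 and efficacy from Hill equation fits.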

Test [4] concerns the target Thyroid hormone receptor beta (Homo sapiens) (UniProt P10828). Description: qHTS assay for small molecule agonists of thyroid hormone receptor beta signaling (AID 588545). The following applies: TR-UAS-bla GripTite HEK 293, beta-lactamase ratio, agonist mode, 18 h, percent of T3 response, DMSO as zero; series mostly up to 76.7 µM. In a few lines:
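Agonist activity was read as beta-lactamase CCF4 fluorescence (405 ex, 460/530 em), scaled between DMSO (0%) and 10 nM T3 (100%), then Hill-fitted for EC50 and efficacy. HEK 293 TR-UAS-bla cells in 2% charcoal/dextran FBS medium were exposed 18 h at 37 C.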

Test [5] is described as follows: qHTS assay for small molecule antagonists of retinoid X receptor alpha signaling (AID 588546; active means well fitted inhibition curve with a large enough effect in the signal ratio, with a control signal flat, not every such curve was filed as active; the % refers to the signal ratio;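 further: cells stimulated with 9-cis-retinoic acid as agonist; on the % scale 0 is the no-effect control and ±100 the full control effect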). The following applies: HEK293T RXRa-UAS-bla, beta-lactamase ratio, antagonist mode; measured here: W530 green channel, cytotoxicity proxy. Summed up: (§1)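 Beta-lactamase reporter inhibition, read as CCF4 fluorescence ratio (ex 405, em 460/530 nm) after 2 h at RT. HEK293T UAS-bla cells, 2500/well, were stimulated with 9-cis-RA at 500 or 100 nM final alongside test compound for 18 h at 37 C.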

The target of test [6] is Retinoic acid receptor RXR-alpha (Homo sapiens) (UniProt P19793). The description is as above. The following applies: HEK293T RXRa-UAS-bla, beta-lactamase ratio, antagonist mode. Summed up: as §1
Test [7] deals with Glucocorticoid receptor (Homo sapiens) (UniProt P04150). As to the kind of experiment: qHTS assay for small molecule agonists of glucocorticoid receptor signaling (AID 588532; active means well fitted curve in the direction sought with a large enough effect in the signal ratio, with a control signal flat; the % refers to the signal ratio;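 further: 100% = dexamethasone at 0.1 µM and 0% = DMSO only wells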). The following applies: HeLa MMTV-bla, beta-lactamase ratio, agonist, 18 h; stronger effect = higher value; percent of dexamethasone control, DMSO zero. In a few lines: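 Using MMTV-bla HeLa cells in medium with 1% stripped FBS and 25 mM HEPES, compounds were titrated and incubated overnight-length (18 h). Beta-lactamase cleavage of CCF4 was quantified by dual-emission fluorescence.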

A short description of test [8]: qHTS assay for small molecule antagonists of peroxisome proliferator-activated receptor delta signaling (AID 588535; active means well fitted inhibition curve with a large enough effect in the signal ratio, with a control signal flat, not every such curve was filed as active; the % refers to the signal ratio;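 on max response: cells co-treated with a PPAR-delta agonist as stimulator during compound exposure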). To be noted: HEK293T PPARd-UAS-bla, beta-lactamase FRET ratio, 18 h; 460 nm channel. In a few lines: (§2)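 HEK293T PPAR-delta-UAS-bla cells, 4000/well, 2% charcoal/dextran FBS; 5 h 37 C; cpd titration; 18 h 37 C; CCF4 2 h RT; FI 460/530 nm; Hill fit → IC50, efficacy.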

The target in test [9] is Peroxisome proliferator-activated receptor delta (Homo sapiens) (UniProt Q03181). Described as above. To be noted: HEK293T PPARd-UAS-bla, beta-lactamase FRET ratio, 18 h; series mostly up to 76.7 µM. Summed up:
as §2

For test [10], the target named is Peroxisome proliferator-activated receptor gamma (Homo sapiens) (UniProt P37231). As to the kind of experiment: qHTS assay for small molecule agonists of peroxisome proliferator-activated receptor gamma signaling (AID 588536; active means well fitted curve in the direction sought with a large enough effect in the signal ratio, with a control signal flat, not every such curve was filed as active; the % refers to the signal ratio;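 further: 0% = DMSO basal wells and 100% = rosiglitazone at 2 µM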). The following applies: HEK293 PPARg-UAS-bla, beta-lactamase ratio, 16 h, percent of rosiglitazone response, DMSO as zero; series mostly up to 76.7 µM. In a few lines: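 Ratiometric blue/green fluorescence (405 nm excitation; 460 and 530 nm emission) from CCF4-loaded HEK293 reporter cells serves as signal. Exposure to test compounds lasts 16 h at 37 C in medium containing 1% charcoal/dextran-treated serum.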

Test [11] has the same target. Description: qHTS assay for small molecule antagonists of peroxisome proliferator-activated receptor gamma signaling (AID 588537; active means well fitted inhibition curve with a large enough effect in the signal ratio, with a control signal flat, not every such curve was filed as active; the % refers to the signal ratio;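 further: reporter cells co-stimulated with 50 nM rosiglitazone agonist during compound treatment; % of control where 0% means no effect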). The following applies: HEK293 PPARg-UAS-bla, beta-lactamase ratio, antagonist mode; series mostly up to 76.8 µM. Summed up:
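Antagonist mode, beta-lactamase reporter in HEK293; charcoal/dextran FBS 1%; 3000 cells/well, 37 C 6-6.5 h; cpd titration + rosiglitazone 50 nM final, 16 h 37 C; CCF4, 2 h RT; 460/530 nm; Hill fit → IC50, efficacy.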

The target of test [12] is Vitamin D3 receptor (Homo sapiens) (UniProt P11473). As to the kind of experiment: qHTS assay for small molecule agonists of vitamin D receptor signaling (AID 588543).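 Further: 0% = DMSO basal and 100% = reference agonist control.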 The following applies: HEK293T VDR-UAS-bla, beta-lactamase ratio, 16 h; series mostly up to 76.8 µM. In a few lines: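 β-lactamase reporter, VDR-UAS-bla HEK293T, agonist mode. Cells plated 5 h at 37 °C, compound titration 16 h at 37 °C, CCF4 dye 2 h RT, ratio 460/530 nm. Hill fit → EC50, efficacy vs 50 nM 1α,25-(OH)2D3.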

The nature of test [13]: qHTS assay for small molecule agonists of retinoid X receptor alpha signaling (AID 588544).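 On activation: 0% = DMSO basal wells and 100% = reference agonist.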 The following applies: HEK293T RXRa-UAS-bla, beta-lactamase reporter, 18 h; 530 nm emission.
For test [14], the target named is Retinoic acid receptor RXR-alpha (Homo sapiens) (UniProt P19793). The test is described as above. The following applies: HEK293T RXRa-UAS-bla, beta-lactamase reporter, 18 h; series mostly up to 76.7 µM.
Test [15] deals with Estrogen receptor (Homo sapiens) (UniProt P03372). As to the kind of experiment: qHTS assay for small molecule antagonists of estrogen receptor alpha signaling (AID 588513; active means well fitted curve in the direction sought with a large enough effect in the signal ratio, with a control signal flat, not every such curve was filed as active; the % refers to the signal ratio; further: on the % scale 0 is the no-effect control and ±100 the full control effect). To be noted: ER-alpha-UAS-bla HEK293, beta-lactamase ratio, antagonist mode; series mostly up to 76.9 µM. Summed up: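 Beta-lactamase reporter, antagonist mode, HEK 293 GripTite cells; 0.5nM E2 stimulus, 18 h, 37 C; CCF4 dye 2 h RT; fluorescence. IC50 and efficacy from Hill fits, normalized to E2 and DMSO.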

Test [16] shares this target. Description: qHTS assay for small molecule agonists of estrogen receptor alpha signaling (AID 588514). Further: nearly all actives have a fitted effect of over 70% in size. Further: potency means the concentration at half of the fitted maximal effect.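 On activation: 0% = vehicle only and 100% = reference agonist.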 To be noted: ER-alpha-UAS-bla HEK293, beta-lactamase ratio, 18 h; series mostly up to 76.8 µM. Summed up: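 Cells were plated at 5000/well, incubated 4 hrs at 37 C, dosed with compound titration series, incubated 18 hrs at 37 C, loaded with CCF4 dye for 2 hrs at RT, then fluorescence was read.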

Test [17] has as its target Androgen receptor (Homo sapiens) (UniProt P10275). As to the kind of experiment: qHTS assay for small molecule agonists of androgen receptor signaling (AID 588515; active means well fitted curve in the direction sought with a large enough effect in the signal ratio, with a control signal flat; the % refers to the signal ratio; further: on the % scale 0 is the no-effect control and ±100 the full control effect). The following applies: AR-UAS-bla HEK293, beta-lactamase ratio, agonist 16 h; stronger effect = higher value. In a few lines: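 EC50 and efficacy came from Hill fits of titrations (up to 92 uM) normalized to 30 nM R1881 as 100% and DMSO as 0%. Compound exposure was 16 h at 37 C on AR-UAS-bla HEK293 cells, with a 405/460/530 nm CCF4 fluorescence read.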

The target is the same in test [18]. As to the kind of experiment: qHTS assay for small molecule antagonists of androgen receptor signaling (AID 588516; active means well fitted curve in the direction sought with a large enough effect in the signal ratio, with a control signal flat, not every such curve was filed as active; the % refers to the signal ratio; further: on the % scale 0 is the no-effect control and ±100 the full control effect). The following applies: AR-UAS-bla HEK293, beta-lactamase ratio, antagonist mode, 16 h; series mostly up to 76.8 µM. In a few lines:
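HEK293 AR-UAS-bla cells, 10% dialyzed FBS medium; cpd titration + R1881 10 nM final, 16 h 37 C; CCF4 2 h RT; FRET ratio; IC50/efficacy via Hill fit.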

Thyroid hormone receptor beta (Homo sapiens), sequence (P10828 whole entry, looked up): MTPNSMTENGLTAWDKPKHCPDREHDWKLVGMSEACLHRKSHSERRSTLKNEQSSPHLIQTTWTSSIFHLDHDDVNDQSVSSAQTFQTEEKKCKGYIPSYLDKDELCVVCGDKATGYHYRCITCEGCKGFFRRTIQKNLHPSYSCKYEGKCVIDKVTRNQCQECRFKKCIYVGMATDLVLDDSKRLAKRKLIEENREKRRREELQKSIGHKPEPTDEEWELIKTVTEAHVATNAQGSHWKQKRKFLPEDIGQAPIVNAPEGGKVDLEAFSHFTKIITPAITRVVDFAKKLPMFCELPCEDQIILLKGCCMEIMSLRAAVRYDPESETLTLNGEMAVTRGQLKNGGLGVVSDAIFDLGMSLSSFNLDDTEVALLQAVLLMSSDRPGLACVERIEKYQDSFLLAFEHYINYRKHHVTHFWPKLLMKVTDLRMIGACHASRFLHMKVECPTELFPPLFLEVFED
Retinoic acid receptor RXR-alpha (Homo sapiens), sequence (P19793 whole entry, looked up): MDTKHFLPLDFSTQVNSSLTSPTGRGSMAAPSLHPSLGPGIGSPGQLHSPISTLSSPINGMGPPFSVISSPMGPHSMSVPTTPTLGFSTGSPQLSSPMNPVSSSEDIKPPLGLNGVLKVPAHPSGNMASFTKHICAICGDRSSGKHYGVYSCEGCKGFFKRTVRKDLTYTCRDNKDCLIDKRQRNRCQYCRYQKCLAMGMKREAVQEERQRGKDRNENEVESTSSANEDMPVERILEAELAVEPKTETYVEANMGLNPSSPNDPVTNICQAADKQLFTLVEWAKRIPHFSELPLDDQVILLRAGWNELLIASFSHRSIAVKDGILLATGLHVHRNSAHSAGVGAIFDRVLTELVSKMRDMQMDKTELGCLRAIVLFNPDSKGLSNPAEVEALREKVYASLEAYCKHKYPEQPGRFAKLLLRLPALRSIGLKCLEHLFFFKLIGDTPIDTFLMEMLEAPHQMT
Estrogen receptor (Homo sapiens), sequence (P03372 whole entry, looked up): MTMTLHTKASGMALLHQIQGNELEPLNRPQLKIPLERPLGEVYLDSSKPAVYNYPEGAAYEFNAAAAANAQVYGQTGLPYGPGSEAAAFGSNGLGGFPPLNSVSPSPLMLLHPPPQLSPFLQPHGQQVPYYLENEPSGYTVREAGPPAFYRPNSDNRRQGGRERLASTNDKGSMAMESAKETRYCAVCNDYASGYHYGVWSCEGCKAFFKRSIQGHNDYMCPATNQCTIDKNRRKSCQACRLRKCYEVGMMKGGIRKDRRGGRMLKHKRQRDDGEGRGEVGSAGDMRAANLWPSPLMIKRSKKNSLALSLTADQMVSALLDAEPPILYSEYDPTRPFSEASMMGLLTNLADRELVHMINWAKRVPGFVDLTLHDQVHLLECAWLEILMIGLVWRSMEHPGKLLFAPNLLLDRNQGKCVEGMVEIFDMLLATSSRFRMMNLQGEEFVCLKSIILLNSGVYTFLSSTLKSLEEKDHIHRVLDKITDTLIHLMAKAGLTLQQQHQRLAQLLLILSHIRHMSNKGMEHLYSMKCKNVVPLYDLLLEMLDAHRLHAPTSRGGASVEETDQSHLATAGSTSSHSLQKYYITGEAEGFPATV
Peroxisome proliferator-activated receptor delta (Homo sapiens), sequence (Q03181 whole entry, looked up): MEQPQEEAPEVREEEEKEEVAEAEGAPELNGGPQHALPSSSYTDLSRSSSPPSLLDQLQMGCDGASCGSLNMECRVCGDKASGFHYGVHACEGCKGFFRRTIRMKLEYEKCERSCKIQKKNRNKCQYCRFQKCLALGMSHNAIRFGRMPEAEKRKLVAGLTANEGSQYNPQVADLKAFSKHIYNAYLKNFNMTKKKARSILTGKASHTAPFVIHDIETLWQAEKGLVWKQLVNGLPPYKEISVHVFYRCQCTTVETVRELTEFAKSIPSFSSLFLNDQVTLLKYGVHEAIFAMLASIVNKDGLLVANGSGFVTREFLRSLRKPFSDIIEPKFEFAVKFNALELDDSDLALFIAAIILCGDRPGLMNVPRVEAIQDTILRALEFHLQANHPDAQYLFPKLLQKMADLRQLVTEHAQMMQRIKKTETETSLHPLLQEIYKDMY
Androgen receptor (Homo sapiens), sequence (P10275 whole entry, looked up): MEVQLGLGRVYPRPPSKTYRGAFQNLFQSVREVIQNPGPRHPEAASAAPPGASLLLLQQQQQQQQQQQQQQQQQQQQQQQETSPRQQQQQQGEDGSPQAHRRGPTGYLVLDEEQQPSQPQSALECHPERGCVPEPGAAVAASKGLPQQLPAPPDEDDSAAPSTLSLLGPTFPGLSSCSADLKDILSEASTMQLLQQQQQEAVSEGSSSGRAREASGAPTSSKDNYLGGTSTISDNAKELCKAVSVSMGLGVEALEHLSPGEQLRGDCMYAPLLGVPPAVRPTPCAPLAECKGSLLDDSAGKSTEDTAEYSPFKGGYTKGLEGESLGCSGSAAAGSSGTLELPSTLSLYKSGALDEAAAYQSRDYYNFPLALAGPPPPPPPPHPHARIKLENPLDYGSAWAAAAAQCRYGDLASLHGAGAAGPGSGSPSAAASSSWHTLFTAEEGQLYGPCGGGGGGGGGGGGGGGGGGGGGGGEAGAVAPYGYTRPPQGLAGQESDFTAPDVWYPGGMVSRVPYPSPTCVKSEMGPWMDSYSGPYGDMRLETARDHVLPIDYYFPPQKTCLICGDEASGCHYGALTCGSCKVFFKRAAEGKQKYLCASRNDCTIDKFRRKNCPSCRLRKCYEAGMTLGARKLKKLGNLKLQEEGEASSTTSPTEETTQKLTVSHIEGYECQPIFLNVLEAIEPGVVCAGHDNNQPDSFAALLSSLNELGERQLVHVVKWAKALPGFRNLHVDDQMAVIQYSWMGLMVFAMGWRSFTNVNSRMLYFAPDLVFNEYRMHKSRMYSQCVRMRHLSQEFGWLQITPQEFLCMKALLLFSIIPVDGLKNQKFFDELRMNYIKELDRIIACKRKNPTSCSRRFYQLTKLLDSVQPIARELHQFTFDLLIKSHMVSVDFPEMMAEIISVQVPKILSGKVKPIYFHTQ
Vitamin D3 receptor (Homo sapiens), sequence (P11473 whole entry, looked up): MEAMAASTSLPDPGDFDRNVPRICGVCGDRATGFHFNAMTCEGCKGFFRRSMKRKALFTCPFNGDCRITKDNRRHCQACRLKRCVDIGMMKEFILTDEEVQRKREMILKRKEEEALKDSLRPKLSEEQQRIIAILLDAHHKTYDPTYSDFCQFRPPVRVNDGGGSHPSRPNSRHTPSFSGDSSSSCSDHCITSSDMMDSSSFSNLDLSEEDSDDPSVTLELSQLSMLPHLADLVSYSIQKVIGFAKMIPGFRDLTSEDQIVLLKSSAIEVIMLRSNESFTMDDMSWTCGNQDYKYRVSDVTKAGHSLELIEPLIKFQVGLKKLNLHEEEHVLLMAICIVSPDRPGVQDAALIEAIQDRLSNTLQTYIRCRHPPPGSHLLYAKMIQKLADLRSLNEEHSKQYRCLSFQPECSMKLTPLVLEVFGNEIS
Ubiquitin carboxyl-terminal hydrolase 1 (Homo sapiens), sequence (O94782 whole entry, looked up): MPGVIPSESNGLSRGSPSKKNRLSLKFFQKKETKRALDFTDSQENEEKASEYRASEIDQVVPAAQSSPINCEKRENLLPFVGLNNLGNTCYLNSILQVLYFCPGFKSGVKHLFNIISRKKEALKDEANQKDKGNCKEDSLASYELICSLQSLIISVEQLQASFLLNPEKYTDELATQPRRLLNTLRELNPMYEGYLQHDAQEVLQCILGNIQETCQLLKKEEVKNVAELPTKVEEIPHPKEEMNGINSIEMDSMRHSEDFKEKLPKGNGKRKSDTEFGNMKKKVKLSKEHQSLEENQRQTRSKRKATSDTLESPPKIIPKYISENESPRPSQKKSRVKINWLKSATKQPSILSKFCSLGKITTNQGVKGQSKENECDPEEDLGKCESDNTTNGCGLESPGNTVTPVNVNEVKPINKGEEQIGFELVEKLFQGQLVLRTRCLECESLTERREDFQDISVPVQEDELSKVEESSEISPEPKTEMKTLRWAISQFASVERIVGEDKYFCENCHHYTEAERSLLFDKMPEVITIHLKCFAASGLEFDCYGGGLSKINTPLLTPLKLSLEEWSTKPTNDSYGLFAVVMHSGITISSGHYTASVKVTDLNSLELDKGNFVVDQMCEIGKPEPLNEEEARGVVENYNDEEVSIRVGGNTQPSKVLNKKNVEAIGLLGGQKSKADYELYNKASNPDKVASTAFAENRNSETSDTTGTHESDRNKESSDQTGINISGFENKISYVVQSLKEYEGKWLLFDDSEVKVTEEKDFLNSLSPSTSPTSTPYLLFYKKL
Peroxisome proliferator-activated receptor gamma (Homo sapiens), sequence (P37231 whole entry, looked up): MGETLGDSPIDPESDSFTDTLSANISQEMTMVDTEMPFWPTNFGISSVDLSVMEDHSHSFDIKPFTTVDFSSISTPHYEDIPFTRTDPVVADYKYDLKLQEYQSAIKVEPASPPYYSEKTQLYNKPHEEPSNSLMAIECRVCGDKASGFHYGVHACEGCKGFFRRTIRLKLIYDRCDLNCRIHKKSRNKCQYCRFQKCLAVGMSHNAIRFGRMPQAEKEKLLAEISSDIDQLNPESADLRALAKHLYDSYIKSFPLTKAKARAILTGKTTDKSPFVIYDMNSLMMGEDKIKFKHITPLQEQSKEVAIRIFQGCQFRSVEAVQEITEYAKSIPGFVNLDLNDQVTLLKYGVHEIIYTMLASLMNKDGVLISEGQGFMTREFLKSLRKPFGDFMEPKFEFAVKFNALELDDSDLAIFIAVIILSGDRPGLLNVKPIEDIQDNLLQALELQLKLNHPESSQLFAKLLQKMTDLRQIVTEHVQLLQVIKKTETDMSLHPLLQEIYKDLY

As to `C[C@H]1C[C@H]2[C@@H]3CCC4=CC(=O)C=C[C@]4(C)[C@@]3(F)[C@@H](O)C[C@]2(C)[C@@]1(O)C(=O)CO`, the Potency result in test [1] was “inactive”. In addition, the result in test [2], in test [3] and in [4] was inactive. Also, the max response in test [5] is 8.66%; in test [6], -12.7% (inactive).

`Cc1ccccc1`: in [1], the Potency result is “inactive”. Also, the activation in [7] was -1.45% (inactive) and 2.79% (inactive). For the same compound, the result in [2], in [9], in test [10], in test [11], in [3] and in test [12] was inactive. For the same compound, the result in [14] and in [4] was inactive. The max response in [8] is 1.03% and 40.9%; in [13], -1.14% and 7.93%; in test [5], -4.05% and 9.42%; in test [6], -5.8% (inactive) and 14.2% (inactive).

With `CC1=C(/C=C/C(C)=C/C=C/C(C)=C/CO)C(C)(C)CCC1`, the result in test [15], in [10], in test [3], in [12] and in test [4] was inactive. For the same compound, the Potency in [16] is 3.16 µM (active). The max response is 23.5% and 17% in test [5]; -17.7% (inactive) and -18.6% (inactive) in test [6].

For the compound `OCc1ccccc1O[C@@H]1O[C@H](CO)[C@@H](O)[C@H](O)[C@H]1O`, the Potency result in test [1] was “inactive”.

`CCOc1ccc2c(c1)C(C)=CC(C)(C)N2`: in test [1], the activity change, negative = inhibition was -8.83% [at 11.4 µM] (inactive). Also, the outcome in test [15], in [18] and in test [4] was inactive. Moreover, the Potency entry in test [16] is “inactive”. Moreover, the activation in [17] is 15.4% (inactive).

On to `CC(C)=O`, for which the outcome in test [15], in test [18], in test [9], in [10], in [11] and in test [3] was inactive. For the same compound, the result in test [12], in test [14] and in test [4] was inactive. Moreover, in test [16], the Potency entry is “inactive”. Further, the activation in test [17] was 7.27% (inactive). Further, the max response in [8] is -10.3%; in [13], 9.06%; in test [5] it was 9.42%; in [6], 3.03% (inactive).
